Data published in PubChem BioAssay (NCI).
About 83,000 compounds went through this panel and 20% of them were active in at least one assay; those are over-represented in the sample as a whole.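 Single-concentration screen, 48 h exposure, 96-well plates. Endpoint: percent growth. Below 10 = active.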 Active and inactive are the calls of the source.

Assays:
Assay in all cases: NCI-60 one-dose screen, 48 h (100 = growth as untreated, 0 = no growth, -100 = all killed)
Settings in all cases: 10 µM unless noted
NCI-H226 lung = test system: NCI-H226 lung
NCI-H322M lung = test system: NCI-H322M lung
HOP-62 NSCLC = test system: HOP-62 NSCLC
NCI-H460 lung = test system: NCI-H460 lung
HOP-92 NSCLC = test system: HOP-92 NSCLC
NCI-H522 lung = test system: NCI-H522 lung
A549/ATCC NSCLC = test system: A549/ATCC NSCLC
786-0 renal = test system: 786-0 renal
COLO 205 colon = test system: COLO 205 colon
DU-145 prostate = test system: DU-145 prostate

Measured: growth

CC(=O)Oc1ccccc1C(=O)Nc1ccc(C(=O)/C=C/c2ccncc2)cc1
inactive: NCI-H226 lung 92.5% | NCI-H322M lung 78.3% | HOP-62 NSCLC 91.4% | NCI-H460 lung 45.8% | HOP-92 NSCLC 66.1% | NCI-H522 lung 71.8% | A549/ATCC NSCLC 56.5% | 786-0 renal 33.9% | COLO 205 colon 66% | DU-145 prostate 35.6%

CCCCCCNC(=O)Oc1ccc(/C(=C(/C)c2ccccc2)c2ccc(OCCN3CCCCCC3)cc2)cc1
active: NCI-H460 lung 6.58% | 786-0 renal -0.48%
inactive: NCI-H226 lung 76.7% | NCI-H322M lung 87.5% | HOP-62 NSCLC 78.6% | HOP-92 NSCLC 12.5% | NCI-H522 lung 85% | A549/ATCC NSCLC 63.1% | COLO 205 colon 21.7% | DU-145 prostate 68.2%

CN(C)c1ccc(-c2c(NC(C)(C)C)nc3c(OCCc4ccccc4)cccn23)cc1
inactive: NCI-H226 lung 10.6% | NCI-H322M lung 12.2% | HOP-62 NSCLC 25.1% | A549/ATCC NSCLC 23.2% | 786-0 renal 20.8% | DU-145 prostate 33.2%
active: NCI-H460 lung 3.22% | HOP-92 NSCLC -27.5% | NCI-H522 lung 5.7% | COLO 205 colon -84.6%

CO/N=C1\CCc2c(sc(NC(=O)c3cccc(C(F)(F)F)c3)c2C(N)=O)C1
inactive: NCI-H322M lung 19.9% | NCI-H522 lung 26.5% | COLO 205 colon 72.6% | DU-145 prostate 52.9%
active: NCI-H226 lung -10.4% | HOP-62 NSCLC -0.189% | NCI-H460 lung 2.77% | HOP-92 NSCLC -12.7% | A549/ATCC NSCLC -9.56% | 786-0 renal 1.79%

O=[N+]([O-])c1ccc(O)c2ncccc12
inactive: NCI-H226 lung 48.7% | NCI-H322M lung 39.1% | HOP-62 NSCLC 19.1% | NCI-H460 lung 10.3% | HOP-92 NSCLC 40.1% | NCI-H522 lung 21.2% | A549/ATCC NSCLC 27% | 786-0 renal 42.4% | COLO 205 colon 46.5% | DU-145 prostate 43.3%

O=C1Nc2ccccc2Oc2ccc(S(=O)(=O)CC3CO3)cc21 (stereo not given)
inactive: NCI-H226 lung 95.7% | NCI-H322M lung 93.7% | HOP-62 NSCLC 101% | NCI-H460 lung 79.5% | HOP-92 NSCLC 88.8% | NCI-H522 lung 32.8% | A549/ATCC NSCLC 77.2% | 786-0 renal 98.1% | COLO 205 colon 50.1% | DU-145 prostate 61.2%

COc1cc(OC)c(S(=O)(=O)NNC(=O)c2ccncc2)cc1C(=O)/C=C/c1ccc(C)cc1
inactive: NCI-H226 lung 89.5% | NCI-H322M lung 62.3% | HOP-62 NSCLC 103% | NCI-H460 lung 63.4% | HOP-92 NSCLC 42.1% | NCI-H522 lung 84.9% | A549/ATCC NSCLC 93.4% | 786-0 renal 57.1% | COLO 205 colon 99% | DU-145 prostate 83.1%

Cc1c(NC(=O)CSc2nc3sc4c(c3c(=O)n2-c2ccc(Cl)cc2)CCCC4)c(=O)n(-c2ccccc2)n1C
inactive: NCI-H226 lung 108% | NCI-H322M lung 94.9% | HOP-62 NSCLC 99.3% | NCI-H460 lung 96.8% | HOP-92 NSCLC 96.3% | NCI-H522 lung 96.8% | A549/ATCC NSCLC 81.2% | 786-0 renal 102% | COLO 205 colon 106% | DU-145 prostate 89.4%

O=C1[C@H]2Cc3c([nH]c4ccccc34)[C@@H](c3ccc(Br)cc3)N2C(=O)CN1C1CCN(Cc2ccccc2)CC1
active: NCI-H522 lung -36.7%
inactive: NCI-H226 lung 39.5% | NCI-H322M lung 67% | HOP-62 NSCLC 54% | NCI-H460 lung 30% | HOP-92 NSCLC 28.9% | A549/ATCC NSCLC 20.7% | 786-0 renal 41.1% | COLO 205 colon 12.7% | DU-145 prostate 38.8%

C[C@@H](Nc1c(C#N)cnc2ccc(-c3cnc(N)nc3)cc12)c1ccccc1
active: NCI-H322M lung -6.52% | HOP-92 NSCLC -10.5% | NCI-H522 lung -2.38%
inactive: NCI-H226 lung 18.8% | HOP-62 NSCLC 31.1% | NCI-H460 lung 13.3% | A549/ATCC NSCLC 15.8% | 786-0 renal 13.5% | COLO 205 colon 17.3% | DU-145 prostate 12.8%

C=CCSc1ccc2c(c1)C(N1CCNCC1)=Nc1ccccc1O2
inactive: NCI-H226 lung 87.4% [8.25 µM] | NCI-H322M lung 85.6% [8.25 µM] | HOP-62 NSCLC 84.7% [8.25 µM] | NCI-H460 lung 85.7% [8.25 µM] | HOP-92 NSCLC 34.2% [8.25 µM] | NCI-H522 lung 74% [8.25 µM] | A549/ATCC NSCLC 71.7% [8.25 µM] | 786-0 renal 60.4% [8.25 µM] | DU-145 prostate 90.8% [8.25 µM]
active: COLO 205 colon 7.69% [8.25 µM]

CC(=O)Oc1ccccc1C(=O)Nc1cc(C(C)C)ccc1C
active: NCI-H226 lung 9.84% | NCI-H460 lung 9.6% | HOP-92 NSCLC -19.5% | NCI-H522 lung 4.56%
inactive: NCI-H322M lung 11.7% | HOP-62 NSCLC 19.6% | A549/ATCC NSCLC 13.1% | 786-0 renal 25.6% | COLO 205 colon 92.7% | DU-145 prostate 23.1%

CCN1C(=S)N(CC)C2C1N=C(SC)N2/N=C/C=C/c1ccccc1[N+](=O)[O-] (stereo not given)
inactive: NCI-H226 lung 92.9% | NCI-H322M lung 92.3% | HOP-62 NSCLC 99.7% | NCI-H460 lung 93.5% | HOP-92 NSCLC 79.7% | NCI-H522 lung 93.6% | A549/ATCC NSCLC 92.8% | 786-0 renal 101% | COLO 205 colon 120% | DU-145 prostate 101%

O=C(O)CCCCCN1C(=O)/C(=C/c2ccc(O)c(O)c2)SC1=S
inactive: NCI-H226 lung 106% | NCI-H322M lung 89.9% | HOP-62 NSCLC 110% | NCI-H460 lung 108% | HOP-92 NSCLC 139% | NCI-H522 lung 98% | A549/ATCC NSCLC 113% | 786-0 renal 105% | COLO 205 colon 125% | DU-145 prostate 103%

Cn1cc(-c2cc(N)n3nc(-c4cn(C)c5ccc(F)cc45)cc3n2)c2cc(F)ccc21
active: NCI-H460 lung -23.2% | 786-0 renal -87.7%
inactive: NCI-H226 lung 106% | NCI-H322M lung 71.2% | HOP-62 NSCLC 92% | HOP-92 NSCLC 75.7% | NCI-H522 lung 28.6% | A549/ATCC NSCLC 18.5% | COLO 205 colon 115% | DU-145 prostate 44.8%

COc1cccc(-c2nn(-c3ccccc3)cc2-c2ccnc(N3CCN(C(=O)c4ccccc4)CC3)c2)c1
inactive: NCI-H226 lung 109% | NCI-H322M lung 105% | HOP-62 NSCLC 113% | NCI-H460 lung 81.8% | HOP-92 NSCLC 71.2% | NCI-H522 lung 77.1% | A549/ATCC NSCLC 71.7% | 786-0 renal 102% | COLO 205 colon 97.7% | DU-145 prostate 91.5%

CCOc1ccc([C@H]2C(C(=O)c3ccc(Cl)cc3)C3(N[C@@H]2c2ccccc2)C(=O)Nc2ccc(Br)cc23)cc1 (stereo not given in full)
active: NCI-H460 lung 2.83%
inactive: NCI-H226 lung 47.3% | NCI-H322M lung 45.6% | HOP-62 NSCLC 54.5% | HOP-92 NSCLC 16% | NCI-H522 lung 51.5% | A549/ATCC NSCLC 26% | 786-0 renal 23% | COLO 205 colon 19.3% | DU-145 prostate 47.6%

COc1ccc(-c2nn3c(-c4ccccc4F)nnc3s2)cc1
inactive: NCI-H226 lung 89.4% | NCI-H322M lung 75% | HOP-62 NSCLC 67.5% | NCI-H460 lung 30% | HOP-92 NSCLC 76.9% | NCI-H522 lung 20.2% | A549/ATCC NSCLC 56.6% | 786-0 renal 72.5% | COLO 205 colon 41.6% | DU-145 prostate 72.2%

Cn1ccnc1C(=O)/C=C/c1ccc(NC(=O)Nc2ccc(F)cc2)cc1
inactive: NCI-H226 lung 63.3% | NCI-H322M lung 49.5% | HOP-62 NSCLC 31% | HOP-92 NSCLC 78.2% | NCI-H522 lung 14.7% | A549/ATCC NSCLC 36.4% | 786-0 renal 27.3% | COLO 205 colon 49.5% | DU-145 prostate 35.1%
active: NCI-H460 lung 7.07%

Nc1c(C(=O)Nc2ccc(C(F)(F)F)cc2)sc2nc(-c3cnccn3)cc(-c3cccs3)c12
inactive: NCI-H322M lung 81.8% | HOP-62 NSCLC 68.1% | NCI-H460 lung 69.7% | NCI-H522 lung 88.5% | A549/ATCC NSCLC 77.9% | COLO 205 colon 104% | DU-145 prostate 90.1%
active: NCI-H226 lung 6.24% | HOP-92 NSCLC -27.4% | 786-0 renal -90.3%

Cc1cc(C(=O)Nc2sc3c(c2C(N)=O)CCC(=O)C3)ccc1OCCN1CCCCC1
inactive: NCI-H226 lung 109% | NCI-H322M lung 111% | HOP-62 NSCLC 119% | NCI-H460 lung 99.4% | HOP-92 NSCLC 113% | NCI-H522 lung 90.8% | A549/ATCC NSCLC 81.1% | 786-0 renal 111% | COLO 205 colon 106% | DU-145 prostate 99.2%

CCOC(=O)c1c(NC(=O)c2cccc(C(F)(F)F)c2)sc2cc(O)ccc12
inactive: NCI-H226 lung 98.1% | NCI-H322M lung 98% | HOP-62 NSCLC 99.3% | NCI-H460 lung 99.9% | HOP-92 NSCLC 102% | NCI-H522 lung 81.3% | A549/ATCC NSCLC 101% | 786-0 renal 109% | COLO 205 colon 107% | DU-145 prostate 98.9%

COc1ccccc1/C=C/C=N/NC1=NC2C(S1)N(C)C(=O)N2C (stereo not given)
inactive: NCI-H226 lung 55.7% | NCI-H322M lung 51.7% | HOP-62 NSCLC 35.6% | NCI-H460 lung 11.1% | A549/ATCC NSCLC 48.3% | 786-0 renal 44.2% | DU-145 prostate 24.5%
active: HOP-92 NSCLC 9.2% | NCI-H522 lung -24% | COLO 205 colon 5.69%

CC(C)NC(=O)c1cc(-c2ccc(NC(=O)Nc3ccc(N4CCOCC4)c(C(F)(F)F)c3)cc2)nc2cccnc12
inactive: NCI-H226 lung 80% | NCI-H322M lung 91.2% | HOP-62 NSCLC 43.9% | NCI-H460 lung 55.2% | HOP-92 NSCLC 72.3% | NCI-H522 lung 87% | A549/ATCC NSCLC 62.4% | 786-0 renal 17% | COLO 205 colon 99.7% | DU-145 prostate 78.9%

CN(C)CCCNc1c2ccc(Cl)cc2nc2c1oc1ccccc12
active: NCI-H226 lung 1.58% | NCI-H322M lung -9.39% | NCI-H460 lung -3.28% | HOP-92 NSCLC -1.97% | NCI-H522 lung 2.37% | A549/ATCC NSCLC -40.4% | 786-0 renal 2.06% | COLO 205 colon 1.47% | DU-145 prostate 4%
inactive: HOP-62 NSCLC 46.9%

CS(=O)(=O)c1ccc(-c2nc3ccccn3c2C=Nc2ccc(Cl)cc2)cc1
inactive: NCI-H226 lung 102% | NCI-H322M lung 76.7% | HOP-62 NSCLC 82.8% | NCI-H460 lung 57.7% | HOP-92 NSCLC 98.5% | NCI-H522 lung 58.6% | A549/ATCC NSCLC 72.1% | 786-0 renal 69.5% | COLO 205 colon 99.6% | DU-145 prostate 61.3%
